Assay [1] deals with rat Mineralocorticoid Receptor (MR), Nr3c2 (gene 25672) (UniProt P22199). Put plainly: NVS_NR_rMR: NovaScreen (NVS) Nuclear Receptor Binding Assay for rat Mineralocorticoid Receptor (MR) (AID 2283355). In short, it runs like this: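 Primary HTS ran in duplicate at a single 25 uM concentration, with concentration-series follow-up for actives. Receptor source: adrenalectomized rat brain supernatant, cell-free. Radioligand displacement read by scintillation at 24 h, relative to DMSO baseline.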

Assay [2] deals with Retinoic acid receptor alpha (Homo sapiens) (UniProt P10276). The experiment in a line: NVS_NR_hRAR_Antagonist: NovaScreen (NVS) Nuclear Receptor Binding Assay for human Retinoic Acid Alpha Receptor Antagonism (RAR) (AID 2283358). An outline of the steps:
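RARalpha antagonism was read by TR-FRET as loss of binding signal versus DMSO, 2 h after chemical addition, in a biochemical format. Single-concentration duplicates (25 uM) were run first, and actives were retested in concentration series.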

Assay [3] concerns the target human Thyroid Receptor Alpha (TRa), THRA (gene 7067) (UniProt P10827). The experiment in a line: NVS_NR_hTRa_Antagonist: NovaScreen (NVS) Nuclear Receptor Binding Assay for human Thyroid Receptor Alpha Antagonism (TRa) (AID 2283362).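 Further: activity is loss of signal relative to DMSO baseline.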 An outline of the steps: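 In this biochemical format, receptor protein is dosed with chemical and read after 1 hour via AlphaLISA. Decreases from the DMSO baseline indicate antagonist activity; screening used 25 uM in duplicate before concentration-response confirmation.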

For assay [4], the target named is rat Androgen Receptor (AR), Ar (gene 24208) (UniProt P15207). The experiment in a line: NVS_NR_rAR: NovaScreen (NVS) Nuclear Receptor Binding Assay for rat Androgen Receptor (AR) (AID 2283366). An outline of the steps: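 Actives from a duplicate single-concentration (25 uM) primary run went on to concentration series. Displacement of radioligand was counted by filtration and scintillation, 18 h post-dose, using prostate extracts from testosterone-pretreated rats, with DMSO as baseline.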

Assay [5] deals with guinea pig Sigma Receptor, Non-selective Binding, SIGMAR1 (gene 100135589) (UniProt Q60492). The experiment in a line: NVS_OR_gSIGMA_NonSelective: NovaScreen (NVS) Nuclear Receptor Binding Assay for guinea pig Sigma Receptor, Non-selective Binding (AID 2283367). In short, it runs like this:
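Guinea pig brain membrane sigma sites were labelled with a radioligand, and bound radioactivity was counted after filtration 1 h post-dose. Compounds were screened at 25 uM in duplicate, then retested as concentration series when active.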

Records with an inconclusive call do not appear. Activity calls are given as the source filed them. How the source made its calls: active means hit-call score of the fitted dose curve at least 0.9, where 1 is the maximum; inconclusive means response in the unintended direction; inactive means score below 0.9.

A word on the AC50: it is the midpoint of the concentration-response curve, whichever way the signal moves.

Chain of Retinoic acid receptor alpha (Homo sapiens) (P10276 whole entry, looked up): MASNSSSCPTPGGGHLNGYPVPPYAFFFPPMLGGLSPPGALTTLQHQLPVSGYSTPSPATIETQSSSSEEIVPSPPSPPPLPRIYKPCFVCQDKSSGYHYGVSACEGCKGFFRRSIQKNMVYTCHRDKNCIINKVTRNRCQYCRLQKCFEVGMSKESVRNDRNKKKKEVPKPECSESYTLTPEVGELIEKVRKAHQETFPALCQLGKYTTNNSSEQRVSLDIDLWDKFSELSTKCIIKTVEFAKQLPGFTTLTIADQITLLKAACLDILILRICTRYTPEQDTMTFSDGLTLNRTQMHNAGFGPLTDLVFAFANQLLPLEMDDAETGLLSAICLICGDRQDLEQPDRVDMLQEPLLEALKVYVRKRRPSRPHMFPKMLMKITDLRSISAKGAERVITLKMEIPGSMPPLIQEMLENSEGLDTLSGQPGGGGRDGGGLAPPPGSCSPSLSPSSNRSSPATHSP
Chain of guinea pig Sigma Receptor, Non-selective Binding, SIGMAR1 (gene 100135589) (Q60492 whole entry, looked up): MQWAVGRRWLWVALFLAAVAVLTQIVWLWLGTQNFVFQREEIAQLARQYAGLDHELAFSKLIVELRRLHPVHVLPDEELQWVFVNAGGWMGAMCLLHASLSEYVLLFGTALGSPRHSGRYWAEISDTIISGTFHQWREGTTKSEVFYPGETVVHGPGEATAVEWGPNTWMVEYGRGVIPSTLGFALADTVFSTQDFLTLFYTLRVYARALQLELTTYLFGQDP
Chain of rat Mineralocorticoid Receptor (MR), Nr3c2 (gene 25672) (P22199 whole entry, looked up): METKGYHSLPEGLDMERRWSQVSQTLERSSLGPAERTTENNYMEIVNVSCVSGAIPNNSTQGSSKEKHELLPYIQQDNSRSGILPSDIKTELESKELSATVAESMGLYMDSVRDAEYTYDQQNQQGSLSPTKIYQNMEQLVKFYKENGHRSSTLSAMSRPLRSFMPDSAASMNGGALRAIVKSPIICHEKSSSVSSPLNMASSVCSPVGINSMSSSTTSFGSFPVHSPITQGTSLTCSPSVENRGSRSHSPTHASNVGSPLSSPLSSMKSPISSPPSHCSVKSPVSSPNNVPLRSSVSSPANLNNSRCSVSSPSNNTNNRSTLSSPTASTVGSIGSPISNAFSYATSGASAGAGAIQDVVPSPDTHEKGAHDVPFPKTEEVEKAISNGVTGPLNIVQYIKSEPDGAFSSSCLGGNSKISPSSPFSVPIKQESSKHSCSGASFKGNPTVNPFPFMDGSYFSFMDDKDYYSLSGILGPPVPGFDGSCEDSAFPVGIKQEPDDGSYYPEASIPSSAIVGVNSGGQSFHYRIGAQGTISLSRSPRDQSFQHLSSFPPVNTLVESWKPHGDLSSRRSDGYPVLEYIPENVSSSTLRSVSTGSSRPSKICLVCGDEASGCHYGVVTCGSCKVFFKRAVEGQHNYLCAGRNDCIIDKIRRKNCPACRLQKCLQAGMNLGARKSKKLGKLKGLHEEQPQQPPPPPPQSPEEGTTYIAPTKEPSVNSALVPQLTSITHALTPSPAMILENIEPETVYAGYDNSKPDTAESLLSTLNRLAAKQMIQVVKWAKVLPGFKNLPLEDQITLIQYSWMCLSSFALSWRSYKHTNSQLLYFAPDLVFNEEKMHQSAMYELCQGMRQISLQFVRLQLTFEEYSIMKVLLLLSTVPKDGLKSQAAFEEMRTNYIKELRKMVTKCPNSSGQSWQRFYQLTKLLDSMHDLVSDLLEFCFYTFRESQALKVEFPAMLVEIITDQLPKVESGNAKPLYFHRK
Chain of human Thyroid Receptor Alpha (TRa), THRA (gene 7067) (P10827 whole entry, looked up): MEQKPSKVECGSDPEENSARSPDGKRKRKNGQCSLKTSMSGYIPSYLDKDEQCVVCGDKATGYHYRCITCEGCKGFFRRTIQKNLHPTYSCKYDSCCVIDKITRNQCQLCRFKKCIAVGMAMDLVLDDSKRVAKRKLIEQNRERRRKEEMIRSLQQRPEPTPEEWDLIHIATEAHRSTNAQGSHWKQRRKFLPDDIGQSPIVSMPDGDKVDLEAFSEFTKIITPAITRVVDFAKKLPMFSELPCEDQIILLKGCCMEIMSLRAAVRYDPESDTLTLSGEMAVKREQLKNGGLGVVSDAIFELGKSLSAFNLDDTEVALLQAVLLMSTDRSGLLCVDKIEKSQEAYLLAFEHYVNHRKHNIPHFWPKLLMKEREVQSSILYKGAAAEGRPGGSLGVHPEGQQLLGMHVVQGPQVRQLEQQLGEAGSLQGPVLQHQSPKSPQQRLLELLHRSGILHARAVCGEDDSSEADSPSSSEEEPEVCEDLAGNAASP
Chain of rat Androgen Receptor (AR), Ar (gene 24208) (P15207 whole entry, looked up): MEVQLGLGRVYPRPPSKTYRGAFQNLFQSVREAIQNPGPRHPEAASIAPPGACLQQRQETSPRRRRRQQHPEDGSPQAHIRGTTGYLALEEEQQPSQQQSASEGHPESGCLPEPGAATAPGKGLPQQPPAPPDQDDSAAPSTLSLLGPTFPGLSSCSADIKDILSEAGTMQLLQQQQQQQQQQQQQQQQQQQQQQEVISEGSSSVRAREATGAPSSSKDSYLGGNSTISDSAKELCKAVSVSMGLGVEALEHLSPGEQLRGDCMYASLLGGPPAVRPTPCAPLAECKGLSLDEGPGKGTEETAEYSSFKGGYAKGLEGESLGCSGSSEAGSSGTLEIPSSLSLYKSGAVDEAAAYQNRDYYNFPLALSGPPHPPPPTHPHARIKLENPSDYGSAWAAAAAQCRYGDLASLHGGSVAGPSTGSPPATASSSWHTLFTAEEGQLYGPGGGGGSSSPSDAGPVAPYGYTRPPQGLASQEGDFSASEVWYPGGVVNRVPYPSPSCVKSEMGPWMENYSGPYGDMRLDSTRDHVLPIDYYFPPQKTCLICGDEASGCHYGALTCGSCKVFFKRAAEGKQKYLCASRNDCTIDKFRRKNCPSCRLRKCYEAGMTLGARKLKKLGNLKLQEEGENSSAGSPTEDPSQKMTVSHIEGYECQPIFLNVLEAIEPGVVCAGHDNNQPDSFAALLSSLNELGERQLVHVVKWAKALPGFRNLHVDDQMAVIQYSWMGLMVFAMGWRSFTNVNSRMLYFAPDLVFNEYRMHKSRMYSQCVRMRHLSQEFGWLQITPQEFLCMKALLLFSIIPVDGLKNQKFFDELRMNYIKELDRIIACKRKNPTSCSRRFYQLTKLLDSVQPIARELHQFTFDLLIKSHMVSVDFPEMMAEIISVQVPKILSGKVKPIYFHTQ

Regarding `C#C[C@]1(O)CC[C@H]2[C@@H]3CCc4cc(OC)ccc4[C@H]3CC[C@@]21C`, the compound was classed as inactive in assay [1]. Turning to `CCN(Cc1cccc(S(=O)(=O)O)c1)c1ccc(C(=C2C=CC(=[N+](CC)Cc3cccc(S(=O)(=O)O)c3)C=C2)c2ccc(O)cc2S(=O)(=O)[O-])cc1`, the AC50 in assay [2] was 7.39 µM (active).

Take `CC(Cc1ccc(O)c(O)c1)C(C)Cc1ccc(O)c(O)c1` (stereo unspecified): in assay [2], the AC50 is 11.7 µM (active). Consider `CCCCCCC(C)OC(=O)CCCCC(=O)OC(C)CCCCCC` (stereo unspecified), for which the result in assay [3] was inactive. With `CC(=O)Nc1ccc(N=Nc2cc(C)ccc2O)cc1`, the AC50 in assay [4] is 25 µM (active).

Regarding `CCCCCCCCCCCCCCCC[N+](C)(C)Cc1ccccc1`, the AC50 in assay [5] is 1.23 µM (active).

These data come from PubChem BioAssay (EPA / NIEHS).
